# Vaccinia pol inh = vaccinia E9 polymerase processive synthesis inhibition. in vitro processive DNA synthesis, absorbance read-out; stronger effect = lower value. normalized absorbance, % (no concentration beside the values). 46,000 compounds, 0.94% hits. AID 493162; in the data active = normalized absorbance mostly below about 85%, no sharp cut-off; inactive = mostly above about 86%
# Hits are given with their value; - = inactive. This excerpt belongs to a sample that is enriched for hits.
SMILES,Vaccinia pol inh
CN1CCC(NCc2ccccc2Cl)CC1,-
N#Cc1nc(-c2ccccc2)oc1NCCN1CCCCC1,-
CCc1nc2c(cnn2-c2ccc(F)cc2)c(=O)n1-c1ccc(OC)c(Cl)c1,-
CCN1CCN(CCCNC(=O)c2cc3cc4ccc(Cl)cc4nc3o2)CC1,-
Cn1c(Cc2ccccc2C(=O)O)nc(=O)c2ccccc21,-
Cc1ccc(N2C(=O)C(N3C(=O)CCC3=O)C2c2ccc(F)cc2)cc1 (stereo not given),-
Cc1cc(O)c(CN2CCN(C)CC2)c2oc(=O)c3ccccc3c12,81.4
CCC1CCCCN1CCCNC(=O)c1cc2c(s1)CSC2 (stereo not given),-
Cc1ccc(Nc2ccc3noc4c3c2C(=O)c2ccccc2-4)cc1,-
O=C(O)c1ccc(/C=N/N2C(=O)c3cccc4cccc(c34)C2=O)cc1,-
COc1ccc(-c2ccc(OC)cc2C(=O)NN)cc1,-
O=C(O)/C=C/c1ccc(Br)o1,71.9
CN(C)S(=O)(=O)c1ccc(C(=O)NCCSc2c[nH]c3ccccc23)cc1,-
Cc1ccc2cc3cc(C(=O)NCCN4CCN(c5cccc(Cl)c5)CC4)sc3nc2c1,-
CCn1c2ccccc2c2cc(/C=C3\Cc4ccccc4C3=O)ccc21,-
CCCNC(=O)Cn1nc(C)n2c(cc3cc(C)ccc32)c1=O,-
CCOC(=O)N1CCN(C(=O)c2cc(Nc3ccc(OC)cc3OC)nc3ccccc23)CC1,-
O=CN1CCN(CC(O)Cn2c3ccccc3c3ccccc32)CC1 (stereo not given),-
CNN1C(=O)c2cccc3cccc(c23)C1=O,64
O=C1NC(=Nc2ccccc2)S/C1=C\c1ccccc1,-
CN(C)c1ccc(/C=C/C=N/c2sccc2C#N)cc1,-
COc1ccc2c(C)cc(Cl)nc2c1,-
Cc1c(CC(=O)O)c(=O)oc2c(C)c3occ(C(C)(C)C)c3cc12,-
COc1ccc(C=Nc2cccc(Cl)c2)cc1,-
COC(=O)/C=C1\SC(NC(C)=O)=NC1=O,-
SMILES,Vaccinia pol inh
O=S1(=O)CCC(N=Cc2ccc(-c3cccc(C(F)(F)F)c3)o2)C1 (stereo not given),-
Cc1ccc(-c2nc3ccccc3s2)cc1,70.7
Cc1ccc(CSc2nnc(N)s2)c(C)c1,-
CCOC(=O)c1cc(-c2ccccc2)n(CC(=O)N2CCc3ccccc32)c1C,-
Cc1ccc(CNC(=O)c2oc3ccccc3c2-n2cccc2)cc1,-
CN(C)N1C(=O)c2cccc3cccc(c23)C1=O,-
c1ccc2[nH]c(-c3nc4ccccc4o3)nc2c1,-
N/C(=N\c1nc2ccccc2s1)NC(=O)c1cccc(Cl)c1,-
COc1ccc2nc(C)c3c(c2c1)OC(C)C3 (stereo not given),-
COc1cccc(CNC(=O)c2[nH]c3cc(C)ccc3c2Sc2ccc(Cl)cc2)c1OC,-
COC(=O)c1cc(-c2cccnc2)nc2ccccc12,-
CCC(=O)NC(CC)Cc1ccccc1 (stereo not given),-
O=C1N/C(=N\O)S/C1=C/c1ccc(O)cc1,84.2
O=C(CSc1nnc(-c2ccccc2)o1)Nc1nccs1,-
COc1cccc2cc(-c3nc4sc(C(=O)Nc5cccc(F)c5)c(C)c4c(=O)[nH]3)c(=O)oc12,-
c1ccc(-c2cn3c4ccccc4n(CCN4CCCCC4)c3n2)cc1,59
Cc1ccccc1C=Nc1ccccc1C#N,-
CCCCN1CCc2c1nc1ccc(Br)cc1c2N,87
CSCCC(C(=O)O)N1C(=O)CSC1=S (stereo not given),-
COc1ccc(Nc2cc(C(=O)N3CCc4ccccc4C3)c3ccccc3n2)c(OC)c1,-
COc1ccc(C2C(C(=O)NCCc3ccc(OC)c(OC)c3)c3ccccc3C(=O)N2C)cc1 (stereo not given),-
O=C1CC(N2C(=O)C3CC=CCC3C2=O)C2COC1O2 (stereo not given),-
O=C(Nc1ccc(-c2nc3ccccc3[nH]2)cc1)C1=COCCO1,-
O=C(O)c1ccccc1SC/C=C/c1ccccc1,82.6
CC(C)C(=O)Nc1ccccc1-c1nc2ccccc2[nH]1,-
SMILES,Vaccinia pol inh
CCOc1cccc2sc(NC(=O)c3ccccc3F)nc12,-
Cc1cc(-c2nn(C)c(=O)c3ccccc23)cc(C)c1OCC(=O)NN,-
CN(C)c1ccc(C(=C2C=CC(=[N+](C)C)C=C2)c2ccc(N(C)C)cc2)cc1,49
CCc1ccc(N2Cc3ccccc3C2=N)cc1,-
CCOC(=O)c1[nH]ncc1Sc1ccc(Cl)cc1,-
CN1CCc2c(-c3cccs3)nc(OCc3ccccc3Br)c(C#N)c2C1,46
Cc1cc(=O)oc2cc(OCc3ccccc3F)ccc12,-
CCOc1ccc(-c2csc(/C(C#N)=C/Nc3ccc4c(c3)OCO4)n2)cc1,-
COc1ccc(CSC2=C(C#N)C(=O)NC3(CCCCC3)S2)cc1,71
Cn1c(-c2ccc(Cl)cc2)[n+](C)c2ccccc21,-
CCC(=O)Nc1ccc(-c2nc3ccccc3[nH]2)cc1,-
Cc1ccc(Nc2nc(N3CC(C)OC(C)C3)nc3c2cnn3C)cc1Cl (stereo not given),-
CC1(C)NC(=O)N(CC(O)Cn2c3ccccc3c3ccccc32)C1=O (stereo not given),-

# Screening results from PubChem.
